Rows were chosen to be rich in hits. Some 4.1% of all compounds tested hit in one or more screens of this group.
A1 inh: caspase 3/7 activation in MEF A1-2A-BIM cells, primary screen, A1 inhibitor project, cell-based, luminescence, HTS | caspase activation, % (test concentration not listed) | Caspase-Glo 3/7 luminescence, 3 h; percent of clofoctol response, vehicle zero | actives 0.066% (n = 330,000);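 active = over half of replicate activation scores above 10%, or exactly half above 10 with the replicate mean above 10; inconclusive = replicate mean below 10 yet half the replicates above 10; inactive = over half of replicates below 10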
Beta cell apopt: inhibitors of cytokine-induced beta cell apoptosis, primary screen, luminescence; INS-1E cytokine-induced death, ATP luminescence, 48 h; percent of positive-control rescue, neutral wells zero; actives 0.8% (n = 300,000); AID 435005, 2010; protection from apoptosis, % (test concentration not listed);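 active = Every replicate reaches about 75%, or at least half do and their mean reaches it too, limit read from the data; inconclusive = At least half of replicates reach the limit but their mean does not; inactive = Under half of replicates reach the limit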;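 also: higher means more ATP so stronger rescue from cytokine killing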
aSyn UTR inh: MLPCN primary screen, SNCA 5' untranslated region; alpha-synuclein 5'UTR reporter, inhibitor activity; actives 0.82% (n = 300,000); inhibition, % (tested at 7.5 µM); in the data active = inhibition above about 60%; inconclusive = no clear call, values can overlap the other calls;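 also: H4 neuroglioblastoma cells stably carrying SNCA 5'UTR luciferase fusion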
Mdm2 MdmX PPI: inhibitors of human Mdm2-MdmX association, primary screen, cell-based, luminescence, split luciferase, SaOS-2, uHTS; actives 3% (n = 330,000); SaOS-2 split-luciferase Mdm2/MdmX complementation; inhibition, % at 8 µM; AID 485346, 2010;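 active = inhibition of at least 50% at 8 µM in the primary screen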
Target sequence (O15151 whole entry, looked up): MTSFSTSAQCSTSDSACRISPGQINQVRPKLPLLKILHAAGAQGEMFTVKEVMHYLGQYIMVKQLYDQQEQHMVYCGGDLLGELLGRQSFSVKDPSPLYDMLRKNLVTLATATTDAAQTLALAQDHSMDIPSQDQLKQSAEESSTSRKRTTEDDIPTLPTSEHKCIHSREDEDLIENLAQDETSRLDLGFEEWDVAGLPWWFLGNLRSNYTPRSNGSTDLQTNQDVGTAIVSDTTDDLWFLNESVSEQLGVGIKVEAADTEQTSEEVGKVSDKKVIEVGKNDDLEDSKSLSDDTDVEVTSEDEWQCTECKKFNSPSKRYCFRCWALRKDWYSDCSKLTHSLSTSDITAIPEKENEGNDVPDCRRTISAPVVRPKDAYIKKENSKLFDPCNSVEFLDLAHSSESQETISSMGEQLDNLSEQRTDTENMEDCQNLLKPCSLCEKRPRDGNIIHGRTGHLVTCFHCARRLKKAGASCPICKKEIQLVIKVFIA
Target sequence (Q00987 whole entry, looked up): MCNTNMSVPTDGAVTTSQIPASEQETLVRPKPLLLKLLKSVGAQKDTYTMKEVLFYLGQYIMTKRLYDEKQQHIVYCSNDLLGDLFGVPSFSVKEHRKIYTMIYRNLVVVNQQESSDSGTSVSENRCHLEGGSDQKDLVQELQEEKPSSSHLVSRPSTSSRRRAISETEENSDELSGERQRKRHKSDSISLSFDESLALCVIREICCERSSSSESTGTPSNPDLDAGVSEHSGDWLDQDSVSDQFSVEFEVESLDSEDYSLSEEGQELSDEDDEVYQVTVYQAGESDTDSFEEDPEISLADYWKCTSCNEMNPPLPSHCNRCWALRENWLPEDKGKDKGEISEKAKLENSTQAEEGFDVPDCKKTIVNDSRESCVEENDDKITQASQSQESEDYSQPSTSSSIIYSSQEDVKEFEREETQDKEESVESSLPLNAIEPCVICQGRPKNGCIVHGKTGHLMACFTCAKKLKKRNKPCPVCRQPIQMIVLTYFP
CSC inhib: cancer stem cell viability inhibitors, primary screen, luminescence; inhibition, % at 7.5 µM; actives 1.1% (n = 300,000); AID 2717, 2010; cancer stem cell-like cells viability; in the data active = inhibition above about 75%; inconclusive = no clear call, values can overlap the other calls; tested in HMLE shEcad cells
Mdm2 MdmX conf: Mdm2-MdmX complex disruptors, retested hits, confirmation, luminescence, single concentration. shares compounds with Mdm2 MdmX PPI. Mdm2-MdmX binding, luminescent assay. inhibition, % at 8 µM. actives 55% (n = 10,000). AID 489028, 2010; in the data active = inhibition above about 40%
FLuc counter: full-length luciferase signal inhibition, confirmation, counter-screen for Mdm2/MdmX interaction inhibitor project, cell-based, single concentration, SaOS-2. shares compounds with Mdm2 MdmX PPI. actives 77% (n = 6,200). AID 504607, 2011. SaOS-2 full-length luciferase counterscreen, luminescence. inhibition, % at 8 µM;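 active = mean inhibition at 8 µM reaching about 37%, which flags the compound as non-specific, limit read from the data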;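 also: p53-null SaOS-2 cells with luciferase driven by a doxycycline-inducible promoter; compound on cells about two nights before reading with doxycycline added after day one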
Large screens that a line does not name were inactive (follow-up assays come after a bar, where shown); ! = a repeat was not active.

COc1ccc(C(=O)O/N=C(\N)c2ccccc2Cl)cc1OC	Mdm2 MdmX PPI 86 | Mdm2 MdmX conf 44 | FLuc counter 112
COc1cc(/C=N/N=C(N)N)ccc1OCc1ccccc1Cl	Mdm2 MdmX PPI 100 | Mdm2 MdmX conf inactive | FLuc counter 74
CCOc1ccc(/C=N/Nc2ccc(Cl)nn2)c(O)c1	Beta cell apopt 119, Mdm2 MdmX PPI 54 | Mdm2 MdmX conf inactive | FLuc counter 58
Cc1oc(-c2cccc(Cl)c2)nc1CN1CCC(C(=O)NCCCN2CCCC2=O)CC1	none (no result: CSC inhib)
CN1/C(=C\C(=O)COC(=O)c2ccco2)C(C)(C)c2ccccc21	none
CCc1nc(SCC(=O)NC2CCCC2)c2c(=O)n(C)c(=O)n(C)c2n1	none
Cc1cccc(OCc2nnc(SCC(=O)N(C)C3CCCCC3)o2)c1	none (no result: A1 inh, Beta cell apopt, aSyn UTR inh, CSC inhib)
O=C(Nc1ccccc1Cl)c1ccccc1	none
CCc1ccc([C@@H]2CC=C(C(=O)O)[C@H](c3ccc(C)cc3)N2S(=O)(=O)c2ccc(C)cc2)cc1	none (no result: A1 inh, Beta cell apopt, aSyn UTR inh, CSC inhib)
COc1ccc(-c2nc(-c3ccccn3)no2)cc1	Beta cell apopt 89, aSyn UTR inh 107, Mdm2 MdmX PPI 89, CSC inhib 88 | Mdm2 MdmX conf 91 | FLuc counter 54
CCCCCc1cc(=O)oc2c(C(CCN3CCCC(C)C3)c3cc(OC)c(OC)c(OC)c3)c(OC)cc(OC)c12 (centres undefined)	Beta cell apopt 110, Mdm2 MdmX PPI 100, CSC inhib 102 | Mdm2 MdmX conf 52 | FLuc counter 43
CCN1CCN(c2cc(C)nc(-c3ccccc3O)n2)CC1	none
COc1ccc(-c2c3c(nc4sc5c(Cl)nc(C)nc5c24)CCC3)cc1	Mdm2 MdmX PPI 99 | Mdm2 MdmX conf inactive
CN1CCN(CCCNC(=O)c2cc3c(-c4ccc(Cl)cc4)nn(C)c3s2)CC1	Mdm2 MdmX PPI 68 (no result: A1 inh, Beta cell apopt, CSC inhib) | Mdm2 MdmX conf inactive
CC(=O)N1CCn2c3c(c4cc(C)ccc42)CCCC31 (centres undefined)	none
COc1ccc(CNC(=O)COc2ccc(S(=O)(=O)N3CCOCC3)cc2C)cc1	none (no result: Beta cell apopt)
O=C1c2cccc3cccc(c23)C(=O)N1CCN1CCN(CC(O)COc2ccc3ccccc3c2)CC1 (centres undefined)	Mdm2 MdmX PPI 67.0, CSC inhib 104.5 | Mdm2 MdmX conf inactive
Cc1ccc(/C=N/NC(=O)c2c(-c3ccccc3)noc2C)c(O)c1	Beta cell apopt 93, Mdm2 MdmX PPI 65 | Mdm2 MdmX conf 62 | FLuc counter inactive
CCN1CCN(Cc2ccc(NC(=O)c3cc(NC(=O)c4cc(C)on4)cc(OC)c3)cc2C(F)(F)F)CC1	Mdm2 MdmX PPI 91 | Mdm2 MdmX conf inactive | FLuc counter 46
COc1ccccc1C1c2[nH]c3ccccc3c2C[C@H]2C(=O)N(C3CCN(Cc4ccccc4)CC3)CC(=O)N12 (some centres undefined)	Mdm2 MdmX PPI 54.3 | Mdm2 MdmX conf inactive | FLuc counter 89.8
COC(=O)c1cc(S(=O)(=O)Nc2cccc(-c3cnco3)c2)oc1C	none
Cc1ccc2c(c1)-n1c(nc3ccccc3c1=O)C(CC(C)C)NC2=O (centres undefined)	none (no result: aSyn UTR inh, CSC inhib)
COc1ccc(-c2noc(CCC(=O)O)n2)cc1	none
CC(C)(C)OC(=O)N1CCC(C(=O)Nc2ccc3c(c2)CCC3)CC1	none (no result: aSyn UTR inh, CSC inhib)
O=Cc1ccc(C(=O)OCC(=O)NCc2ccco2)cc1	none (no result: aSyn UTR inh)
CNC(=S)N/N=C1\C(=O)c2cccc3cccc1c23	Mdm2 MdmX PPI 87 | Mdm2 MdmX conf inactive
COc1ccc(C(=O)O/N=C(\N)c2ccc(OC)c(OC)c2)cc1	Mdm2 MdmX PPI 86 | Mdm2 MdmX conf inactive
O=C(Nc1cccc2c1CCCC2)c1cc([N+](=O)[O-])ccc1Cl	Mdm2 MdmX PPI 62 | Mdm2 MdmX conf inactive
O=C(COC(=O)c1ccc(O)cc1)Nc1cc(C(F)(F)F)ccc1N1CCOCC1	none (no result: aSyn UTR inh)
COc1ccc2[nH]c3c(c2c1)CCN1C(=O)C(CC(=O)NC/C=C(\C)CCC=C(C)C)C[C@H](C(=O)N(C(C)C)C(C)C)[C@@]31C (some centres undefined)	Mdm2 MdmX PPI 84 (no result: A1 inh, Beta cell apopt, aSyn UTR inh, CSC inhib) | Mdm2 MdmX conf inactive
CC1(C)NC(=O)N(CC(=O)N2CCN(c3cccc(Cl)c3)CC2)C1=O	none (no result: aSyn UTR inh, CSC inhib)
OCCCNc1c2ccccc2nc2ccccc12	Beta cell apopt 109, Mdm2 MdmX PPI 79 | Mdm2 MdmX conf 82 | FLuc counter 44
COc1ccc(-c2cc(=O)n(-c3nc4ccccc4[nH]3)[nH]2)cc1	Mdm2 MdmX PPI 93.0, CSC inhib 104.4 | Mdm2 MdmX conf inactive
CC1(C)CC[C@]2(C(=O)O[C@@H]3O[C@H](CO)[C@@H](O)[C@H](O)[C@H]3O)CC[C@]3(C)C(=CCC4[C@@]5(C)CC[C@H](O[C@@H]6O[C@H](C(=O)O)[C@@H](O[C@H]7OC[C@@H](O)[C@@H](O)[C@@H]7O)[C@H](O)[C@H]6O)C(C)(C)C5CC[C@]43C)[C@@H]2C1 (some centres undefined)	none (no result: aSyn UTR inh)

Compound activity deposited in PubChem BioAssay by several laboratories.
